G9a inh: G9a (human) methyltransferase inhibition | Potency, µM (doses to about 102 µM), for inactives: at the highest dose activity, negative = inhibition, usual class: inhibitors | hit rate 8.8% among 350,000 | Q96KQ7 | G9a H3K9 monomethylation, AlphaScreen, 2 h; note: % is set by controls: 0 for no effect and ±100 for the full control effect; nearly all actives have a fitted effect of over 75% in size
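G9a (20 nM) was preincubated 15 min with compound, then reacted 2 h at room temperature with 500 nM biotin-H3K9 peptide and 20 µM SAM. Monomethyl-H3K9 detected by AlphaScreen using anti-H3K9me1 antibody.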
BAZ2B block: blocks human BAZ2B | hit rate 4.4% among 360,000 | Potency, µM (titrated, usually from 114 µM), without a hit: at the highest dose activity change, negative = inhibition, most hits filed as inhibitors | AlphaScreen BAZ2B-H3K14Ac peptide displacement | Q9UIF8 | AID 504333; note: % is set by controls: 0 for no effect and ±100 for the full control effect; nearly all actives have a fitted effect of over 60% in size
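AlphaScreen luminescence quantifies BAZ2B engagement of H3K14Ac peptide; the protein and biotinylated peptide are both at 50 nM final, buffer PBS pH 7.4 with 0.01% Tween-20, all steps at room temperature.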
12-LOX inh: inhibitors of human 12S-lipoxygenase ALOX12; hit rate 1.1% among 580,000; Potency, µM (top dose mostly 108 µM), for inactives: at the top dose activity change, negative = inhibition, most hits filed as inhibitors; purified 12hLO, xylenol orange hydroperoxide absorbance; AID 1671190; P18054; note: % is set by controls: 0 for no effect and ±100 for the full control effect
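Hydroperoxide product was detected by ferrous iron/xylenol orange as the 573 to 405 nm absorbance ratio. Arachidonic acid at 40 uM (final) was turned over for 30 min at room temperature by 150 nM human 12hLO, pH 7.0 Hepes buffer, after 15 min compound preincubation.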
Sfp PPTase inh: blocks B. subtilis Sfp PPTase activity | Q9F4F7 | Biochemical Sfp PPTase activity, qHTS | Potency, µM, without a hit: largest response in the series, negative = inhibition, usual class: inhibitors | hit rate 3.5% among 310,000 | AID 1490;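 note: the enzyme is Sfp with the accession as filed and its product quenches rhodamine fluorescence; 0% = enzyme reaction without inhibitor and -100% = no enzyme wells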
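Compounds were incubated with enzyme (final 15 nM) for 15 min at room temperature before substrate addition started the reaction. Fluorescence at 525 nm excitation, 598 nm emission was recorded immediately and after 30 minutes.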
JMJD2A Tudor: JMJD2A Tudor domain (human) inhibition. O75164. AlphaScreen JMJD2A-Tudor / H3K4me3 peptide binding. Potency, µM (titrated, usually from 114 µM), inactives show at the top dose activity change, negative = inhibition, hits mostly inhibitors. hit rate 4.4% among 390,000; note: % is set by controls: 0 for no effect and ±100 for the full control effect; nearly all actives have a fitted effect of over 50% in size
Target sequence (O75164 whole entry, looked up, the tested form may be a part): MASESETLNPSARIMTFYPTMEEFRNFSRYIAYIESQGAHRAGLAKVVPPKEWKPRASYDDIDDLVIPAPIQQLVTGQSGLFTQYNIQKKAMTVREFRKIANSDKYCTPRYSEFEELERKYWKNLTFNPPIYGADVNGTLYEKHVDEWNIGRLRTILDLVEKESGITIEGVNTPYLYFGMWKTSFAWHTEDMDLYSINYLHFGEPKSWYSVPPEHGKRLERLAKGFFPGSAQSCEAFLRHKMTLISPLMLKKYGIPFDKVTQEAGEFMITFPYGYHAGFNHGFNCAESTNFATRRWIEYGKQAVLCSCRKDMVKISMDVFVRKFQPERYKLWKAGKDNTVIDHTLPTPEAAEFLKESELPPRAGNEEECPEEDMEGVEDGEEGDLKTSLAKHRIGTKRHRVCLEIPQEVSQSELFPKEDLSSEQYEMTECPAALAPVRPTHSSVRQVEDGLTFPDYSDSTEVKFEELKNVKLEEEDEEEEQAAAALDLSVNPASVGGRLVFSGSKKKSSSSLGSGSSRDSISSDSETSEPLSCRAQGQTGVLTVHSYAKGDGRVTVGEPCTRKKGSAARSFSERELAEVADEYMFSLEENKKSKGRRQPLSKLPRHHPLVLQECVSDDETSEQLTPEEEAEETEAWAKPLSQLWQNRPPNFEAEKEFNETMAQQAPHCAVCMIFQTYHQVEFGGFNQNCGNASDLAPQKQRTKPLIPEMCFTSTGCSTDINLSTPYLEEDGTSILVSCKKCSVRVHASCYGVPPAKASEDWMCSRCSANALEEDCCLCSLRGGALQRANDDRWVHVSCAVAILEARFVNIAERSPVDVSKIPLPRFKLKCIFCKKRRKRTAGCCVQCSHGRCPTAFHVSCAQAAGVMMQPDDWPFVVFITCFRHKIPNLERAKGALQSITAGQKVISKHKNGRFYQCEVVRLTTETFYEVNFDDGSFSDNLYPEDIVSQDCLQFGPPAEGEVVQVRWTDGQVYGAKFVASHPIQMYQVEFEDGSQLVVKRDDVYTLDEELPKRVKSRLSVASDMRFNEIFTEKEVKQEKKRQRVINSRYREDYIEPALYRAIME
HP1b chromo inh: inhibitors of HP1-beta chromodomain binding to methylated histone tails. P83916. AlphaScreen HP1-beta / biotin-H3K9me3 peptide binding. Potency, µM (doses to about 114 µM), inactives show at the top dose activity change, negative = inhibition, hits mostly inhibitors. hit rate 0.56% among 390,000. AID 540317; note: nearly all actives have a fitted effect of over 70% in size
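Compound inhibition of the preformed complex between 50 nM HP1-beta and 50 nM biotinylated H3K9me3 peptide was read by AlphaScreen. Buffer was PBS pH 7.4 with 0.01% Tween-20. Incubations ran 30 min at room temperature, with 10 ug/mL donor/acceptor beads.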
* hit, by the source's call; u = inconclusive; x = not tested or not shown; ! = repeats disagree; [ ] = remark or other dose. Shown are actives, neighbours in structure and some others; about 8.7% of the full set was active somewhere. Calls come from the whole dose curve; as a rule, active = well fitted curve in the direction sought with a large enough effect; inconclusive = small, poorly fitted or top-dose-only effect, or another doubt; inactive = no such curve, though single readings can be large; an effect the other way counts as inactive or inconclusive. Potency is the fitted concentration of half-maximal effect.

SMILES	G9a inh	BAZ2B block	12-LOX inh	Sfp PPTase inh	JMJD2A Tudor	HP1b chromo inh
O=C(NCc1ccccc1)N1CCCC1	7%	8%	8%	22%	-8%	14%
CCOC(=O)C(NC(=O)/C=C/c1ccc(OC(C)C)c(OC)c1)C(=O)OCC	x	x	30%	x	x	x
O=C(Nc1cccc(-c2cccc(Cl)c2)c1)C1CCN(Cc2ccccn2)CC1	45µM*	6%	u	-28%	-31%	46%
CSc1ccc(-c2ccco2)nn1	32µM*	-22%	-28%	32µM*	-3%	32%
CCC(C)(C)C1CCC(NC(=O)N2CCN(c3ccccc3O)CC2)CC1 (stereo unspecified)	4%	-10%	-15%	17%	79µM*	-3%
C=CCn1c(=O)c2c(nc(-c3ccc(S(=O)(=O)O)cc3)n2C)n(C)c1=O	12µM*	x	u	6%	u	20%
C=Cc1c(C)/c2[n-]/c1=C\c1[n-]c(c(CC)c1C)/C=c1\[n-]c3c(c1C)C(=O)C(C(=O)[O-])C=3c1[n-]c(c(C)c1CCC(=O)[O-])\C=2.[Cu].[Na+].[Na+] (stereo unspecified)	u	x	x	45µM*	x	x
CN1C2CCC1/C(=C/c1cccn1C)C(=O)/C2=C\c1cccn1C	u	45µM*	u	u	45µM*	u
Cn1c(C=C(C#N)C#N)ccc1-c1cc(Cl)cc(Cl)c1	x	x	-15%	x	x	x
O=C(O)Cc1sc(Nc2ccc(C(=O)O)cc2)nc1-c1ccccc1	2%[59 µM]	-19%	-22%	x	0%	30%
CC(C)CCN1C(=O)c2ccc(C(=O)Nc3ccc(Br)cc3C(=O)O)cc2C1=O	x	45µM*	u	-7%	56µM*	4%
Fc1ccc(-c2csc(NC3=NCCC3)n2)cc1	u	x	-7%	-18%	-20%	21%
Cc1cc(C)nc(/N=C(\N)Nc2ccc3c(c2)OCCO3)n1	-8%	15%	-6%	-6%	-15%	55%
COc1ccc(C(O)c2nc(-c3ccc(N(C)C)cc3)cs2)cc1 (stereo unspecified)	x	x	-12%	x	x	x
Cc1[nH]n(C(N)=S)c(=O)c1C(c1ccccc1)C(C#N)C#N (stereo unspecified)	u	12%	u	-16%	9%	33%
CC(C)c1ccc(NC(=O)CNCC(c2ccccc2)N(C)C)cc1 (stereo unspecified)	35µM*	u	-6%	u	45µM*	-14%
Cc1ccc(NC(=O)CSc2nc3ccccc3o2)cc1	x	x	-13%	x	x	x
Clc1ccc(CSc2nnc(-c3ccccn3)n2Cc2ccco2)cc1Cl	x	x	24%	x	x	x
COc1ccc2c(c1)NC(c1ccc(N(C)C)cc1)c1cccn1-2 (stereo unspecified)	79µM*	-3%	u	u	21%	102%
COc1ccc(N2CCN(C(=O)c3ccc(C)cc3)CC2)c([N+](=O)[O-])c1	u	u	-23%	-2%	u	-32%
Cc1csc(N2CCN(c3cc4nc(-c5ccncc5)[nH]c4cc3Cl)CC2)n1	7.9µM*	u	0%	79µM*	79µM*	25%
CC(C)(C)c1ccc2c(c1)OC(C(=O)N/N=C\c1ccc(-c3cccc(C(=O)O)c3)o1)CO2 (stereo unspecified)	40µM*	50µM*	u	50µM*	-25%	3%
COc1ccc(-c2noc(-c3cccn3CC(=O)NCCc3ccccc3)n2)cc1F	x	x	-14%	x	x	x
CC1CCN(c2ccc(NC(=O)C3CCCN3S(=O)(=O)c3ccc(F)cc3)cc2)CC1 (stereo unspecified)	10µM*	45µM*	194%	x	40µM*	u
CN(C)CCN(C(=O)c1ccc(S(=O)(=O)N2CCCC2)cc1)c1nc2ccc(Br)cc2s1	71µM*	-18%	-17%	-17%	-24%	35%
SMILES	G9a inh	BAZ2B block	12-LOX inh	Sfp PPTase inh	JMJD2A Tudor	HP1b chromo inh
Cc1ccc(-c2ccc(CCC(=O)Nc3nnc(C)s3)o2)cc1	x	x	50%	x	x	x
CN(CCOc1ccccc1)CC(=O)Nc1ccc(Cl)cc1[N+](=O)[O-]	3.5µM*	13µM*	u	50µM*	0.79µM*	25µM*
Cc1ccc(Nc2nc(-c3ccncc3)cs2)cc1	u	-3%	-15%	2%	-9%	9%
O=C(COc1ccccc1)N1CCC2(CC1)NC(=O)N(c1ccccc1Cl)N2	x	x	-94%	x	x	x
O=c1[nH]c(Nc2ccccc2)cc2cc(Br)ccc12	x	x	16µM*	x	-28%	11%
O=S(=O)(c1ccc(=S)[nH]c1)N1CCCCC1	0.79µM*	-3%	99%	x	-3%	31%
Cc1cccc(NC(=O)Cn2ccn3nc(-c4ccc(F)cc4)c(CO)c3c2=O)c1	x	x	19%	x	x	x
Cc1ccc(C(=O)OCC(=O)NCCNC(=O)COC(=O)c2ccc(C)o2)o1	56µM*	-8%	u	x	-4%	18%
CCC(C)c1ccc(C(C)NC(=S)NCc2ccc(F)cc2)cc1 (stereo unspecified)	47%	-13%	40µM*	24%	-2%	50%
CC(C)(C)CN1CC[C@H]2COC(=O)N2c2cc(F)ccc2C1	x	x	47%[176 µM]	x	x	x
O=C1CC(c2ccc(O)c(O)c2)Oc2c1ccc(O)c2O (stereo unspecified)	-190%[59 µM]	10µM*	35µM*	56µM*	8.9µM*	u
O=C(O)c1cccc(-c2ccc(/C=c3/sc4nc5ccccc5n4c3=O)o2)c1	7.9µM*	25µM*	0%	u	22µM*	u
CCOc1ccccc1NC(=O)C(=O)N/N=C/c1cc(Br)ccc1O	14%	8.9µM*	-8%	8%	u	23%
CC(=O)OC[C@H]1O[C@@H](O/N=C/C[C@@H]2C=C[C@H](OC(C)=O)[C@@H](COC(C)=O)O2)[C@H](OC(C)=O)[C@@H](OC(C)=O)[C@@H]1OC(C)=O	79µM*	-12%	x	0%	x	x
Cc1csc(Nc2ccccc2)[n+]1C	u	x	-19%	15%	-31%	-1%
O=C(CC1CCCCC1)Nc1ccccc1-c1ccccc1	-14%[59 µM]	2%	-12%	25%	-4%	34%
COc1ccc(-c2cc(=O)c3c(OC)c(OC)c(OC)c(OC)c3o2)cc1OC	u	-23%	u	31%	-22%	20%
O=C(c1ccc(F)cc1)N1CCC(N2CCOCC2)CC1	10µM*	u	-24%	-15%	7.9µM*	-54%
CC(Oc1ccc(Br)cc1)C(=O)N1CCN(c2nccs2)CC1 (stereo unspecified)	x	x	-1%	x	x	x
Cc1cc(C)c(OCC(=O)OCCNC(=O)c2cccnc2)c(C)c1	25µM*	u	u	2%	-23%	19%
CS(=O)(=O)c1ccc(CN2CCN3C(=O)N(Cc4ccccc4)C[C@H]3C2)cc1	x	x	-5%[176 µM]	x	x	x
CCOCCCNC(=O)Nc1ccc2nc(N3CCOCC3)cc(C)c2c1	x	x	10%	x	x	x
Fc1ccccc1-c1csc(-c2cccnc2)n1	-14%	88%	-11%	8%	52%	135%
COc1cccc(CN2CCN(c3cccc(C(F)(F)F)c3)CC2)c1OC	6.3µM*	u	u	u	2.2µM*	u
COc1ccc(NC(=O)CC2Nc3ccccc3NC2=O)c([N+](=O)[O-])c1 (stereo unspecified)	50µM*	-15%	11%	19%	-9%	1%
